Inconclusive results are not listed. Activity calls are given as the source filed them. Rule for the calls: active = hit-call score of the fitted dose curve at least 0.9, where 1 is the maximum; inconclusive = response in the unintended direction; inactive = score below 0.9.

Test [1] has as its target Cellular tumor antigen p53 (Homo sapiens) (UniProt P04637). Put plainly: TOX21_p53_BLA_p2_ratio: Tox21 HCT-116 p53 Agonism Beta-lactamase Assay, Ratio, Phase 2 (AID 2283592). The method, boiled down:
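Read-out is the blue/green (460/530 nm, 405 nm excitation) ratio after 2 h CCF4-AM loading, fitted as gain versus DMSO. Compounds, pinned at 217-fold dilution from DMSO stocks, stayed 16 h on HCT-116 beta-lactamase reporter cells seeded 5 h earlier.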

Test [2] can be described thus: TOX21_p53_BLA_p3_viability: Viability Assessment in the Tox21 HCT-116 p53 Agonism Beta-lactamase Assay, Phase 3 (AID 2283593).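 Note: cells exposed to compound for 16 h before reading.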 The essentials: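 HCT116 cells, 4000/well, dosed 5 h after plating by pin transfer (217-fold dilution from DMSO stock) and incubated 16 h at 37C, 5% CO2. Viability read as ATP luminescence with CellTiter-Glo after 30 min at room temperature.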

Test [3] addresses Cellular tumor antigen p53 (Homo sapiens) (UniProt P04637). Put plainly: TOX21_p53_BLA_p3_ratio: Tox21 HCT-116 p53 Agonism Beta-lactamase Assay, Ratio, Phase 3 (AID 2283596). The method, boiled down:
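Cells were seeded at 4000/well, rested 5 h at 37C, then dosed with DMSO compound solutions (217-fold dilution) for 16 h. CCF4-AM substrate was loaded for 2 h at room temperature, and the 460/530 nm emission ratio was fitted for gain of signal versus DMSO.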

For test [4] the target is unchanged. The test can be described thus: TOX21_p53_BLA_p5_ratio: Tox21 HCT-116 p53 Agonism Beta-lactamase Assay, Ratio, Phase 5 (AID 2283599). The method, boiled down:
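HCT-116 p53-bla cells (4000/well) plated 5 h, dosed with compound (217-fold DMSO dilution) for 16 h at 37 C; CCF4-AM substrate 2 h at room temperature. Activity is the 460/530 nm emission ratio (405 nm excitation), fitted in gain-of-signal direction versus DMSO.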

A short description of test [5]: TOX21_p53_BLA_p5_viability: Viability Assessment in the Tox21 HCT-116 p53 Agonism Beta-lactamase Assay, Phase 5 (AID 2283600). The method, boiled down:
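Viability came from CellTiter-Glo ATP luminescence, read after 30 min at room temperature. Before this, HCT-116 p53-bla cells (4000/well) had 16 hours of compound exposure at 37C, with DMSO stocks diluted 217-fold on transfer.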

Test [6] is described as follows: TOX21_p53_BLA_p4_viability: Viability Assessment in the Tox21 HCT-116 p53 Agonism Beta-lactamase Assay, Phase 4 (AID 2283597).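 Note: hits lower the luminescence signal meaning cytotoxicity.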 The essentials:
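Cytotoxicity as reduced cellular ATP (CellTiter-Glo luminescence, 30 min room temperature), measured in the same wells following the CCF4 FRET p53 reading. Human HCT-116 cells received compounds in DMSO (217-fold dilution) for 16 h.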

The target in test [7] is Cellular tumor antigen p53 (Homo sapiens) (UniProt P04637). The test can be described thus: TOX21_p53_BLA_p4_ratio: Tox21 HCT-116 p53 Agonism Beta-lactamase Assay, Ratio, Phase 4 (AID 2283601). The method, boiled down:
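HCT-116 p53 beta-lactamase reporter cells (4000/well) preincubated 5 h, then compound (217-fold dilution of DMSO stock) for 16 h at 37C. CCF4-AM substrate added 2 h at room temperature; 460/530 nm emission ratio fitted upward versus DMSO.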

Cellular tumor antigen p53 (Homo sapiens), sequence (P04637 whole entry, looked up): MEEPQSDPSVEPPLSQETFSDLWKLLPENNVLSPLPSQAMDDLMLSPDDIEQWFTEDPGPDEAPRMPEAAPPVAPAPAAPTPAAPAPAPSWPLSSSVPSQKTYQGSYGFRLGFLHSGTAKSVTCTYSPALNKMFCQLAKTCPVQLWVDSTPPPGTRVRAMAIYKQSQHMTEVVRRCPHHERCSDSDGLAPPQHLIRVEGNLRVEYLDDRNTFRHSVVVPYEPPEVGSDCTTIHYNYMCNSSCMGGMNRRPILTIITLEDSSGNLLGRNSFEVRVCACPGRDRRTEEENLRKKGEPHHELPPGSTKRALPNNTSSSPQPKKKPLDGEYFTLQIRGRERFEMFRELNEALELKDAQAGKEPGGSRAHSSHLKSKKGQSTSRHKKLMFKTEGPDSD

With `COCC(C)OC(C)=O` (stereo not drawn), the result in test [1], in test [2], in test [3], in test [4] and in test [5] was inactive.
As to `O=NN(CCCl)C(=O)NC1CCCCC1`, the result in test [1], in test [2], in test [3], in test [6] and in test [5] was inactive.
`CO[Si](CCCNCCC[Si](OC)(OC)OC)(OC)OC`: the result in test [1], in test [2], in test [3], in test [6], in test [5] and in test [7] was inactive.
As to `CCOC(=O)c1ccccc1O`, the result in test [1], in test [2], in test [3], in test [4] and in test [5] was inactive.
Turning to `COC(=O)CCc1ccc(OCC(O)CNC(C)C)cc1` (stereo not drawn), the result in test [1], in test [2], in test [3], in test [6] and in test [5] was inactive.
For `CCN(CC)CCNC(=O)COc1ccc(Cl)cc1`, the outcome in test [1], in test [2], in test [3], in test [6] and in test [7] was inactive.
For `O=C(NCCO[N+](=O)[O-])c1cccnc1`, the result in test [1], in test [2], in test [3], in test [6], in test [5] and in test [7] was inactive.
For `NCC(=O)O`, the result in test [1], in test [2], in test [3], in test [4] and in test [5] was inactive.
For the compound `CCN(CC)C(=O)Nc1ccc(OCC(O)CNC(C)(C)C)c(C(C)=O)c1` (stereo not drawn), the result in test [1], in test [2], in test [3], in test [6] and in test [5] was inactive.
In general, AC50 refers to the concentration at which the activity in the assay is half-maximal. Consider `CCCCC(O)c1ccccc1` (stereo not drawn), for which the outcome in test [1], in test [3], in test [6], in test [5] and in test [7] was inactive. In addition, in test [2], the AC50 was 30.6 µM (active).
Consider `C[N+]12CCC(CC1)C(OC(=O)C(O)(c1ccccc1)c1ccccc1)C2` (stereo not drawn), for which the result in test [1], in test [2], in test [3], in test [6] and in test [7] was inactive.
As to `C=COCC(C)C`, the outcome in test [1], in test [2], in test [3] and in test [4] was inactive.
Take `O=C(Oc1ccccc1)Oc1ccccc1`: the outcome in test [1], in test [2], in test [3], in test [4], in test [5] and in test [7] was inactive.
On to `CCCCC(CC)CN` (stereo not drawn), for which the result in test [1], in test [2], in test [3], in test [6] and in test [7] was inactive.
Regarding `CN1[C@@H]2CC[C@H]1CC(OC(c1ccccc1)c1ccccc1)C2` (stereo partly drawn), the outcome in test [1], in test [2], in test [3], in test [6], in test [5] and in test [7] was inactive.
As to `CC[C@H](C)[C@H](N)C(=O)O`, the result in test [1], in test [2], in test [3] and in test [4] was inactive.

Source of the values: PubChem BioAssay (EPA / NIEHS).
